# Measured values published in publication PMC4336329 (PLoS ONE, 2015).
# The whole screen tested about 310,000 compounds, of which about 2,200 (0.71%) showed an effect of 50% or more. Effects have a minus sign here. The full list was thinned out, with strong results kept by preference.
# Molecular target: human ether-à-go-go-related gene (hERG) potassium channel (human, UniProt Q12809)
# Assay: primary screen, population patch clamp on CHO cells stably expressing hERG; higher = less effect of the substance
# Sequence of human ether-à-go-go-related gene (hERG) potassium channel (Q12809 whole entry, looked up): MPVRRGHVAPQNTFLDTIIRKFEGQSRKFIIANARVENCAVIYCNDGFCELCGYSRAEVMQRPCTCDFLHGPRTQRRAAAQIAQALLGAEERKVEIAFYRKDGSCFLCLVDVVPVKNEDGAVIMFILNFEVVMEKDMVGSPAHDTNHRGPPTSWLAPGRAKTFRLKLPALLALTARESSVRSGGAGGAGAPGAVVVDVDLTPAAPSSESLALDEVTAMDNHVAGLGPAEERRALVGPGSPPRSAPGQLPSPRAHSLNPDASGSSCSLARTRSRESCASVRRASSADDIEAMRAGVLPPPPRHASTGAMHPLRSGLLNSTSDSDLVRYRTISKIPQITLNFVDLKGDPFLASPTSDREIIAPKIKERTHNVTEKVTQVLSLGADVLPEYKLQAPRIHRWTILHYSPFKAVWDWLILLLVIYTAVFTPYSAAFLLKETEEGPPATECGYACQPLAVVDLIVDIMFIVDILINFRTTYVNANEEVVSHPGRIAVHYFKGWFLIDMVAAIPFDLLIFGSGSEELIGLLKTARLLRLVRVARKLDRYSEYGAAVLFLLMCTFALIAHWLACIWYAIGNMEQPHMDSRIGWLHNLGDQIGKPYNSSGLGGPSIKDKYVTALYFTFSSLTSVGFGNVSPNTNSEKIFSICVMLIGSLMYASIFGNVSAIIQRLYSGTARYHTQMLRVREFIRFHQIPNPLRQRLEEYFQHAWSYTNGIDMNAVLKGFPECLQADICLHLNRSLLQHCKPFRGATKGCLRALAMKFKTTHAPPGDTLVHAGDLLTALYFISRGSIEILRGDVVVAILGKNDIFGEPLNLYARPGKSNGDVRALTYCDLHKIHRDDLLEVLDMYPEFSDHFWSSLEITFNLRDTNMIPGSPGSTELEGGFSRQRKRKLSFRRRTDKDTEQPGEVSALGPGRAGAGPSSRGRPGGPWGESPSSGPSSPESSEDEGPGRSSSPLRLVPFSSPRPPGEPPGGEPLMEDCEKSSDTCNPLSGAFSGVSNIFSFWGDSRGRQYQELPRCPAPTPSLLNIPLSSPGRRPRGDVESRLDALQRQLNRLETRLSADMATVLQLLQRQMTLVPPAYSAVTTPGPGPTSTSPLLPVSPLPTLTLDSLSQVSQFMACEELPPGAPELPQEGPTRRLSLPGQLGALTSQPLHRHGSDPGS
row,SMILES,"hERG current change (%, negative = inhibition) at 1uM"
1,COc1ccc(-n2nnnc2SCC(=O)Nc2ccccc2N2CCOCC2)cc1,-6.62%
2,COc1ccc(CN2CCN(Cc3ccc(C)cc3)C(CCO)C2)cc1OC (stereo not shown),-13.3%
3,C=CCNC(=O)c1cc2c(=O)n3cc(C)ccc3nc2nc1NCC1CCCO1 (stereo not shown),-82%
4,CCCC(=O)Nc1ccc(N2CCN(CC)CC2)c(Cl)c1.Cl,-17.9%
5,CCOC(=O)C1(CCOc2ccccc2)CCN(Cc2cccc(OCCO)c2)CC1,-84.4%
6,COCCn1nnnc1C(c1ccc(OC)cc1OC)N1CCN(c2ccccc2)CC1 (stereo not shown),-54.1%
7,CC(C)(C)OC(=O)N[C@H](C(=O)OC(C)(C)C)c1ccc(C(F)(F)F)cc1,12.8%
8,Cc1cccc(C(=O)Nc2cccc3cccnc23)c1,17.4%
9,O=C(CN1CCCC1)Nc1ccc(OCc2ccccc2)cc1,8%
10,CCCCN(C)C(=S)Nc1ccc2nc(N3CCN(CC)CC3)cc(C)c2c1,-46.4%
11,C/C(=N/NC(=O)c1ccc2c(c1)OCO2)c1cccc(NC(=O)C(C)(C)C)c1,9.89%
12,O=C(COC(=O)CCC(=O)c1ccc(F)cc1)Nc1nnc(-c2ccccc2)o1,-0.682%
13,CCN(CC)CCN1C(=O)C(=O)/C(=C(/O)c2ccc(F)cc2)C1c1cccnc1 (stereo not shown),14.9%
14,Cc1cccn2c(=O)c3cc(C#N)c(=NC(=O)c4cccnc4)n(CC4CCCO4)c3nc12 (stereo not shown),-10.2%
15,COc1ccc(C[C@@H]2CN3C(=NC[C@@H]3C)N2C[C@H](C)NC(=O)c2ccc(C)c(Br)c2)cc1,-56.4%
16,CCC(=O)N1CCN(c2nc(-c3ccc(Cl)cc3)cs2)CC1,9.84%
17,COc1cc(CN2CCC(C)CC2)ccc1OCc1ccccc1.O=C(O)C(=O)O,-3.21%
18,O=[N+]([O-])c1cccc(CN2CCC(Cc3ccccc3)CC2)c1,-45.6%
19,CC(C)C(NC(=O)C1CCCCC1)C(=O)N1CCN(c2ccc(F)cc2)CC1 (stereo not shown),-32.1%
20,CC(Cc1ccccc1Sc1ccccc1)N(C)C.O=C(O)/C=C\C(=O)O (stereo not shown),-60.6%
21,O=S(=O)(c1ccc(NC(=S)NCCc2ccccc2)cc1)N1CCOCC1,3.71%
22,Cc1ccc(-c2nc3ccccc3c(=O)n2-c2ncccc2C)cc1,0.712%
23,COc1cccc2c1OCC(C(=O)OCc1cccnc1)=C2,10.4%

row,SMILES,"hERG current change (%, negative = inhibition) at 1uM"
1,CCOc1cc(/C=N/NC(=O)CNc2ccc(C)cc2)ccc1OC(=O)c1ccccc1,-0.419%
2,O=S(=O)(N/N=C/c1cn(Cc2ccccc2)c2ccccc12)c1ccccc1,6.23%
3,COc1ccc(C(=O)c2coc3ccc(O)c(CN(C)C)c23)cc1,-29.3%
4,O=C(O)C(=O)O.OCCN1CCN(CC(O)COC(c2ccc(F)cc2)c2ccc(F)cc2)CC1 (stereo not shown),-20.2%
5,CCN1/C(=C(\O)c2ccccc2)C(=O)c2ccccc2S1(=O)=O,13.6%
6,CCCN(CCC)c1nc(-c2ccccn2)nc2ccccc12,-72.4%
7,ON1C2CCCCC2N(O)C1c1c(F)c(F)c(F)c(F)c1F (stereo not shown),17.7%
8,COc1ccc(OCc2cc(C(=O)NCC(C)(C)N3CCOCC3)no2)c(Cl)c1,0.582%
9,CN1CCN(C(=O)c2cc3sccc3n2CC(=O)c2ccccc2)CC1,-2.93%
10,O=C(c1ccc(=O)[nH]c1)N1CCN(S(=O)(=O)c2ccc3ccccc3c2)CC1,6.52%
11,Cc1scc(-c2n[nH]c(=S)n2C(C)c2ccccc2)c1C (stereo not shown),8.59%
12,COc1ccc(CCN2CC(C(=O)N(C)CCOc3ccccc3)CCC2=O)cc1 (stereo not shown),-34.3%
13,Cn1cc(CN2CCC(n3nccc3NC(=O)c3ccccc3Cl)CC2)cn1,-4.32%
14,O=C1CC2(CCN(C(=O)c3ccc([N+](=O)[O-])cc3)CC2)Oc2ccccc21,-87.5%
15,CCCC1CC(C)(c2csc(Nc3ccc(OCC)cc3)n2)OC1=O (stereo not shown),-0.99%
16,C=CCOc1ccccc1CNCCc1ccc(S(N)(=O)=O)cc1.Cl,-6.97%
17,Cc1ccc(OCC(O)CNC2CCCC2)cc1C.Cl (stereo not shown),8.86%
18,Cc1ccc(C(=O)Cn2c(N3CCOCC3)nc3c2c(=O)n(C)c(=O)n3C)cc1,5.32%
19,O=C(O)C(=O)O.OC(COC(c1ccc(F)cc1)c1ccc(F)cc1)CN1CCCC1 (stereo not shown),-62%
20,COc1ccc(-c2csc(NC(=O)CCNC(=O)c3ccco3)n2)cc1OC,-3.11%
21,COc1ccc(C=C2c3ccccc3C(=O)c3ccccc32)c(OC)c1,7.49%
22,Cc1cc(C)cc(C(=O)N(CCc2ccccc2)C2CC3CCC(C2)N3C)c1.Cl (stereo not shown),-18%
23,Cc1cc(C)nc(N2CCC(C(=O)NCc3ccco3)CC2)n1,1.22%
